Values joined by “and” are separate entries in the source; they are usually repeats but may differ in a detail not shown here. Identical values can stand only once. Records with an inconclusive call do not appear. Entries that show only a call come without a potency. Where a structure was tested more than once in an assay, its records may differ in their call. Active and inactive are the calls of the source. Unless noted, calls follow the shape of the dose curve; as a rule, active = well fitted curve in the direction sought with a large enough effect in the repeat runs; inconclusive = weak or mixed curves; inactive = no such curve, though single readings can be large; an effect the other way counts as inactive or inconclusive.
Legend:
[1] = qHTS assay to test for compound auto fluorescence at 535 nm (green) in HEK293 cells (AID 720680)
[2] = qHTS assay to test for compound auto fluorescence at 460 nm (blue) in HEK293 cell free culture (AID 720681)
In short: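 Test compounds were pinned into cell-free culture medium (DMEM with 10% FBS) and fluorescence was read directly at Ex/Em 405/460 nm. Signals were expressed as fluorescence equivalents of triamterene, with DMSO vehicle as control.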

[3] = qHTS assay to test for compound auto fluorescence at 535 nm (green) in HEK293 cell free culture (AID 720682)
In short: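 Steps: dispense DMEM/10% FBS into empty wells; pin in compound or DMSO; measure fluorescence at 485/535 nm. Values are fluorescein equivalents.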

[4] = qHTS assay to test for compound auto fluorescence at 590 nm (red) in HEK293 cell free culture (AID 720683)
In short: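 Tox21 10K library compounds were pinned into cell-free DMEM with 10% FBS and fluorescence was read at excitation 540 nm. Activity is expressed as Rose Bengal sodium equivalency.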

[5] = qHTS assay to test for compound auto fluorescence at 590 nm (red) in HepG2 cell free culture (AID 720684)
In short: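 Measured in medium alone (MEM containing 10% FBS) following pintool addition of compound; emission at 590 nm with 540 nm excitation, referenced to Rose Bengal sodium.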

[6] = qHTS assay to test for compound auto fluorescence at 460 nm (blue) in HepG2 cell free culture (AID 720685)
In short: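 Compound (23 nL) or DMSO pinned into cell-free MEM with 10% FBS; blue fluorescence read at 405/460 nm excitation/emission, expressed as auto-fluorescence equivalency to triamterene.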

[7] = qHTS assay to test for compound auto fluorescence at 535 nm (green) in HepG2 cell free culture (AID 720686)
[8] = qHTS assay to test for compound auto fluorescence at 460 nm (blue) in HepG2 cells (AID 720687)
In short: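 Cells (2,000/well in MEM with 10% FBS) attached overnight at 37 C, then were exposed to compound or DMSO for 1 hr at 37 C, 5% CO2. Fluorescence read at Ex/Em 405/460 nm, expressed as triamterene-equivalent signal.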

[9] = qHTS assay to identify small molecule antagonists of the glucocorticoid receptor (GR) signaling pathway - cell viability counter screen (AID 720693); also: nearly all actives have a fitted effect of over 55% in size
[10] = qHTS assay for identifying genotoxic compounds that show differential cytotoxicity against isogenic chicken DT40 cell lines with known DNA damage response pathways - wild type cell line (AID 743012); also: nearly all actives have a fitted effect of over 60% in size; also: potency is read from the fitted curve at half-maximal effect
In short: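 Using parental DT40 (300 cells/well), compounds delivered in DMSO incubate 40 h at 37 C/5% CO2. CellTiter-Glo reagent then stands 30 min at room temperature, and luminescence gives cell viability.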

[11] = qHTS assay for identifying genotoxic compounds that show differential cytotoxicity against isogenic chicken DT40 cell lines with known DNA damage response pathways - Rev3 mutant cell line (AID 743014); also: nearly all actives have a fitted effect of over 55% in size; also: potency is read from the fitted curve at half-maximal effect
[12] = qHTS assay for identifying genotoxic compounds that show differential cytotoxicity against isogenic chicken DT40 cell lines with known DNA damage response pathways - Rad54/Ku70 mutant cell line (AID 743015); also: nearly all actives have a fitted effect of over 60% in size; also: potency is read from the fitted curve at half-maximal effect
[13] = qHTS assay to identify small molecule antagonists of the androgen receptor (AR) signaling pathway - cell viability counter screen (AID 743033; also: nearly all actives have a fitted effect of over 45% in size; also: potency is read from the fitted curve at half-maximal effect)
[14] = qHTS assay to identify small molecule antagonists of the androgen receptor (AR) signaling pathway using the MDA cell line - cell viability counter screen (AID 743041; also: nearly all actives have a fitted effect of over 45% in size)
In short: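 Viability counter screen run alongside the AR antagonist reporter: cells seeded 5 h before compound, R1881 added, 16 h incubation at 37C without CO2, fluorescent CellTiter-Fluor signal quantified.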

[15] = target: Glucocorticoid receptor (Homo sapiens) (UniProt P04150); test: qHTS assay to identify small molecule agonists of the glucocorticoid receptor (GR) signaling pathway (AID 720691; active = well fitted activation curve with a large enough effect in the signal ratio in the repeat runs, not every such curve was filed as active; the % refers to the signal ratio)
In short: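 Reporter read-out: fluorescence intensity following 2 h room-temperature LiveBLAzer B/G FRET substrate loading. Prior step: GR-bla HeLa cells held 4 h, then treated 18 h at 37 C.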

[16] = target: Glucocorticoid receptor (Homo sapiens) (UniProt P04150); test: qHTS assay to identify small molecule antagonists of the glucocorticoid receptor (GR) signaling pathway (AID 720692; active = well fitted inhibition curve with a large enough effect in the signal ratio in the repeat runs, not every such curve was filed as active; the % refers to the signal ratio)
In short: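 Dexamethasone (5 nM final) stimulated a stably integrated GRE-beta-lactamase reporter in HeLa cells during 18 h co-incubation with compounds; signal was quantified as fluorescence intensity of B/G FRET substrate after 2 h.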

[17] = target: Androgen receptor (Homo sapiens) (UniProt P10275); test: qHTS assay to identify small molecule antagonists of the androgen receptor (AR) signaling pathway (AID 743035; active = well fitted inhibition curve with a large enough effect in the signal ratio in the repeat runs, not every such curve was filed as active; the % refers to the signal ratio)
In short: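 Using qHTS, AR-UAS-bla GripTite HEK293 cells received compound, then R1881, and were cultured 16 h at 37C/5% CO2 before a 2 h room-temperature LiveBLAzer B/G FRET substrate step and fluorescence measurement.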

[18] = target: Androgen receptor (Homo sapiens) (UniProt P10275); test: qHTS assay to identify small molecule agonists of the androgen receptor (AR) signaling pathway (AID 743036; active = well fitted activation curve with a large enough effect in the signal ratio in the repeat runs, with a control signal flat, not every such curve was filed as active; the % refers to the signal ratio)
In short: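 Reporter line: GeneBLAzer AR-UAS-bla-GripTite (HEK293). Steps: plate cells, 4 h rest, add compounds, 16 h at 37C, add LiveBLAzer B/G substrate, 2 h at RT, read fluorescence.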

[19] = target: Androgen receptor (Homo sapiens) (UniProt P10275); test: qHTS assay to identify small molecule agonists of the androgen receptor (AR) signaling pathway using the MDA cell line (AID 743040; also: nearly all actives have a fitted effect of over 20% in size)
In short: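 Luminescence from ONE-Glo, read after 30 min at room temperature, reflects MMTV-driven luciferase in MDA-kb2 cells (AR- and GR-responsive). Treatment lasted 16 h at 37C, 0% CO2.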

[20] = target: Androgen receptor (Homo sapiens) (UniProt P10275); test: qHTS assay to identify small molecule antagonists of the androgen receptor (AR) signaling pathway using the MDA cell line (AID 743042; also: nearly all actives have a fitted effect of over 55% in size)
In short: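 MDA-kb2 cells (human breast carcinoma, stably carrying an MMTV-luciferase reporter responsive to AR and GR) were plated at 3,000 cells/well and preincubated 5 hr at 37C, then given compound plus R1881 agonist for 16 h. ONE-Glo luminescence was read.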

Androgen receptor (Homo sapiens), sequence (P10275 whole entry, looked up): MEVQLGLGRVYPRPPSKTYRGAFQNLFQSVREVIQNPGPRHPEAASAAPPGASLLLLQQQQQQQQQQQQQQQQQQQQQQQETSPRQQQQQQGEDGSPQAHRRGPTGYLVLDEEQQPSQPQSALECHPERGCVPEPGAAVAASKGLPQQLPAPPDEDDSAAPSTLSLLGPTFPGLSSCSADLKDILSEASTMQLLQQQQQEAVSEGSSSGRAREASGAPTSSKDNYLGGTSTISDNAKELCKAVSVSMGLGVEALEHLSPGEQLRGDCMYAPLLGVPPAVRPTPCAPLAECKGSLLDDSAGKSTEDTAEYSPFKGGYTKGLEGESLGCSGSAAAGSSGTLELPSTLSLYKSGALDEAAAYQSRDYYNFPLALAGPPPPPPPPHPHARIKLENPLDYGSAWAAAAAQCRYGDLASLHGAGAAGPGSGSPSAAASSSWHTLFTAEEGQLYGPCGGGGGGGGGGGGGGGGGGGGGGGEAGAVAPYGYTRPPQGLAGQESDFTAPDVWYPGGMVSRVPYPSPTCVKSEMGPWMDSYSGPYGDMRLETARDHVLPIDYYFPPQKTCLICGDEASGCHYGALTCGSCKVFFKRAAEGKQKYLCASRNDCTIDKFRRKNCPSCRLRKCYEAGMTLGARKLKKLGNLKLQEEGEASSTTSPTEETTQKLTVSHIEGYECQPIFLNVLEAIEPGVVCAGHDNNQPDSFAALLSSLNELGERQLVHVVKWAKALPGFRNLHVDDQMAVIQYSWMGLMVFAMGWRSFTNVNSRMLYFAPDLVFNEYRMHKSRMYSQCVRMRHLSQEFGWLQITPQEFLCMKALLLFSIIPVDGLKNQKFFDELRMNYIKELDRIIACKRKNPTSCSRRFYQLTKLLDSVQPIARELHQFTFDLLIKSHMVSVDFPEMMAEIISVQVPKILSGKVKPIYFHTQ
Glucocorticoid receptor (Homo sapiens), sequence (P04150 whole entry, looked up): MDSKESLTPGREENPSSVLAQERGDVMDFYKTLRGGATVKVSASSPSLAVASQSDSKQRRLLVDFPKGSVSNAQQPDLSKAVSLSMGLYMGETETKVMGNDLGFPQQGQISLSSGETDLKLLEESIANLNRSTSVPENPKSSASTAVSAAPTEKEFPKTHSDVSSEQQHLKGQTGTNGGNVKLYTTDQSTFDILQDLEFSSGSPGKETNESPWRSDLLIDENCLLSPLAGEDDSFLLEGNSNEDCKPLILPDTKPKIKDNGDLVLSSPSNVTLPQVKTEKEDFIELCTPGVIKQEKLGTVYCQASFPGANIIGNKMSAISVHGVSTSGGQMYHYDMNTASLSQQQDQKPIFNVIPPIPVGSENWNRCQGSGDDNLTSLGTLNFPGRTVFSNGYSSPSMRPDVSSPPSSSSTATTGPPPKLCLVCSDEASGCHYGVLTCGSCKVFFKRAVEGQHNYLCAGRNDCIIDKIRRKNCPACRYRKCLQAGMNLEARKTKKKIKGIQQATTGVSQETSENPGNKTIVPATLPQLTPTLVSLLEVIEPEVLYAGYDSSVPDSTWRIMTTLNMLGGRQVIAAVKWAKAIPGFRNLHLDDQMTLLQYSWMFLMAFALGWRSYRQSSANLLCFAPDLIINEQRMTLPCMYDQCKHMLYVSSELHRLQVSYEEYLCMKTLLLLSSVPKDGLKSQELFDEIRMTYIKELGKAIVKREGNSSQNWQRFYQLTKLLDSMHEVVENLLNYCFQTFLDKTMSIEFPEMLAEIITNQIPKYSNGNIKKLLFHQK

| SMILES | outcome [1] | outcome [2] | outcome [3] | outcome [4] | outcome [5] | outcome [6] | outcome [7] | outcome [8] | Potency [9] | Potency [10] | Potency [11] | Potency [12] | Potency [13] | Potency [14] | outcome [15] | Potency [16] | outcome [17] | outcome [18] | outcome [19] | Potency [20] |
| --- | --- | --- | --- | --- | --- | --- | --- | --- | --- | --- | --- | --- | --- | --- | --- | --- | --- | --- | --- | --- |
| CCCC[n+]1ccc(C)cc1 | inactive | inactive | inactive | inactive | inactive | inactive | inactive | inactive | inactive | inactive and 54.2 µM (active) | inactive and 60.8 µM (active) | inactive and 48.3 µM (active) and 60.8 µM (active) | inactive | inactive |  |  |  |  |  |  |
| CCC(=O)C(CC(C)N(C)C)(c1ccccc1)c1ccccc1 (stereo not given) | inactive | inactive | inactive | inactive | inactive | inactive | inactive | inactive | inactive | 24.4 µM (active) and 41.5 µM (active) | 48.8 µM (active) and 60.7 µM (active) and 46.6 µM (active) | 43.5 µM (active) and 41.5 µM (active) | inactive | inactive | inactive | inactive | inactive | inactive | inactive | inactive |
| N#CS | inactive | inactive | inactive | inactive | inactive | inactive | inactive | inactive | inactive | inactive | inactive | inactive | inactive | inactive | inactive | inactive |  |  |  |  |
| CCCCCCCCCCCC(=O)O | inactive | inactive | inactive | inactive | inactive | inactive | inactive | inactive | inactive | inactive | inactive | 27.4 µM (active) | inactive | inactive |  |  |  |  |  |  |
| Nc1ccc(Cl)cc1 | inactive | inactive | inactive | inactive | inactive | inactive |  | inactive | inactive | inactive | inactive | inactive | inactive | inactive | inactive | inactive |  |  |  |  |
| O=[N+]([O-])O | inactive | inactive | inactive | inactive | inactive | inactive | inactive | inactive | inactive | inactive and 42.1 µM (active) | inactive and 9.43 µM (active) | inactive and 29.8 µM (active) | inactive | inactive | inactive | inactive |  |  |  |  |
| CNC | inactive | inactive | inactive | inactive | inactive | inactive | inactive | inactive | inactive |  |  |  | inactive | inactive | inactive | inactive |  |  |  |  |
| CCCC[N+]1(C)CCCCC1 | inactive | inactive | inactive | inactive | inactive | inactive | inactive | inactive | inactive | inactive | inactive | inactive | inactive | inactive |  |  |  |  |  |  |
| C=CCOC(Cn1ccnc1)c1ccc(Cl)cc1Cl (stereo not given) | inactive | inactive | inactive | inactive | inactive | inactive | inactive | inactive | inactive | 11.9 µM (active) and 48.7 µM (active) and 13.7 µM (active) | 21.1 µM (active) and 27.4 µM (active) and 12.2 µM (active) | 21.1 µM (active) and 43.4 µM (active) and 13.7 µM (active) | inactive and 49.1 µM (active) | inactive | inactive | inactive |  |  |  |  |
| O=C(O)C(Cl)Cl | inactive | inactive | inactive | inactive | inactive | inactive | inactive | inactive | inactive | inactive | inactive | inactive | inactive | inactive | inactive | inactive |  |  |  |  |
| O=c1nc(O)n(Cl)c(=O)n1Cl | inactive | inactive | inactive | inactive | inactive | inactive | inactive | inactive | inactive | inactive | inactive | inactive | inactive | inactive | inactive | inactive |  |  |  |  |
| CCCC[n+]1cccc(C)c1 | inactive | inactive | inactive | inactive | inactive | inactive | inactive | inactive | inactive | inactive | inactive | inactive | inactive | inactive | inactive | inactive |  |  |  |  |
| Cc1cc(Cl)ccc1OCC(=O)O | inactive | inactive | inactive | inactive | inactive | inactive | inactive | inactive | inactive | inactive | inactive | inactive | inactive | inactive | inactive | inactive | inactive | inactive | inactive | inactive |
| Oc1cccc2cccnc12 | inactive | inactive | inactive | inactive | inactive | inactive | inactive | inactive | inactive |  |  |  |  |  |  |  |  |  |  |  |
| C[N+](C)(C)Cc1ccccc1 | inactive | inactive | inactive | inactive | inactive | inactive |  | inactive | inactive | inactive | inactive | inactive | inactive | inactive | inactive | inactive |  |  |  |  |

Source: PubChem BioAssay (Tox21)
